This note sets out measurements from PubChem BioAssay (NCI).

Each structure is given as a SMILES string. Values joined by “and” are separate entries in the source; they are usually repeats but may differ in a detail not shown here. Equal values may be shown once. The panel holds about 83,000 compounds, 20% with a hit somewhere; the sample as a whole holds those more often.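 A percent growth of 40 corresponds to 60% growth inhibition; 0 means no net growth; -100 means all cells died. Active threshold: below 10.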 Unmarked numbers belong to inactive results. Active and inactive are the calls of the source.

Holding throughout (assay): NCI-60 one-dose screen, 48 h (100 = growth as untreated, 0 = no growth, -100 = all killed)
Common to all, as to conditions: 10 µM unless noted

Assay [1] relates to NCI-H23 lung.
The subject of assay [2] is NCI-H226 lung.
Assay [3] concerns NCI-H322M lung.
The subject of assay [4] is HOP-62 NSCLC.
In assay [5] the test system is NCI-H460 lung.
Assay [6] concerns HOP-92 NSCLC.
Assay [7] relates to A549/ATCC NSCLC.
For assay [8], the system named is 786-0 renal.
The test system of assay [9] is COLO 205 colon.
Assay [10] concerns DU-145 prostate.
In assay [11] the test system is K-562 leukemia.
In assay [12] the test system is MALME-3M melanoma.
Assay [13] concerns MDA-MB-231 breast.
Assay [14] concerns RXF 393 renal.
Assay [15] has as its system SF-268 CNS.
Assay [16] deals with SF-295 CNS.
Assay [17] concerns SF-539 CNS.
Assay [18] relates to UACC-257 melanoma.
In assay [19] the test system is M14 melanoma.
The subject of assay [20] is NCI-H522 lung.

With `CS(=O)(=O)Nc1cccc(-n2c(COc3ccc(OC(F)(F)F)cc3)nc3ccccc32)c1`, the growth was 84.7% and 104% in assay [1]; 83.3% and 103% in assay [2]; 101% and 121% in assay [3]; 96.2% and 97.2% in assay [4]; 110% in [5]; 59.6% and 108% in [6]. Also, the growth is 96.1% and 111% in assay [7]; 110% and 103% in assay [8]; 100% and 113% in assay [9]; 105% and 121% in [10]; 82.2% and 107% in assay [11]; 89.6% and 102% in assay [12]. Besides, the growth in [13] was 92.4% and 110%; in assay [14], 85.8% and 110%; in assay [15] it was 90% and 113%; in [16] it was 92.7% and 100%; in assay [17], 81.1% and 105%; in assay [18], 106% and 109%. Also, the growth in [19] is 114% and 107%.
Turning to `Nc1nnc(CS(=O)(=O)c2ccccc2)s1`, the growth in assay [1] is 107%; in assay [2], 121%; in [3], 94.6%; in [4] it was 102%; in assay [5], 114%; in [6], 86.5%. The growth in assay [7] is 102%; in assay [8], 108%; in [9] it was 117%; in [10], 113%; in assay [11], 98.9%; in assay [12], 94.1%. The growth in assay [13] is 102%; in assay [14], 172%; in assay [15], 105%; in [16], 99.2%; in assay [17] it was 101%; in [18], 97.1%. In addition, in [19], the growth is 97.3%.
In the case of `CCc1ccc(SC2c3cc(OC)ccc3Oc3nc(N)c(C#N)c(N)c32)cc1` (stereo not drawn), the growth in assay [1] is -5.83% (active); in [2] it was -6.69% (active); in assay [3], -48% (active); in assay [4], 1.33% (active); in [5], 3.96% (active); in assay [6], -38.5% (active). The growth in assay [7] was -41.2% (active); in assay [8], -54.6% (active); in [9] it was -68.9% (active); in assay [10], 3.29% (active); in assay [11] it was 0.578% (active); in assay [12], -55.2% (active). Further, the growth in [13] was -41.4% (active); in assay [14] it was -61.8% (active); in [15], -4.75% (active); in assay [16], -58.8% (active); in assay [17] it was -62.1% (active); in assay [18] it was -9.43% (active). The growth in assay [19] is -14.1% (active).
As for `O=C(N=Nc1c(O)[nH]c2ccc(Br)cc12)c1ccc2nc(-c3ccc(Cl)cc3)[nH]c2c1`, the growth is -69.4% (active) in [1]; 16.6% in assay [2]; 6.48% (active) in assay [3]; -55.9% (active) in assay [4]; -19.4% (active) in assay [5]; -9.49% (active) in [6]. The growth in [7] is 14.9%; in assay [8] it was -73.7% (active); in [9] it was -36.1% (active); in [10], -4.97% (active); in assay [11], 10%; in assay [12], -34.7% (active). In addition, the growth in assay [13] was -89.5% (active); in assay [14], -42.3% (active); in [15] it was -16.2% (active); in assay [16] it was -62.8% (active); in assay [17], -100% (active); in assay [18], 46%. Also, the growth in assay [19] is -3.86% (active).
Consider `COc1ccc2c(c1)N=c1c-2cc2c(O)[nH]c(=S)n2c1=O`, for which the growth in assay [1] was 43.1%; in assay [2], 46.1%; in [3] it was 78.1%; in assay [4] it was 36.6%; in [5] it was 83.1%; in assay [6] it was 71.3%. The growth in assay [20] was -9.92% (active); in [8], 35.3%; in [9] it was 30.7%; in [10], 50.8%; in assay [11], 19.7%; in [12] it was 54.8%. The growth is 42.1% in assay [13]; 11.4% in [14]; 84.4% in assay [15]; 26.1% in [16]; -7.78% (active) in [17]; 53.4% in assay [18]. Further, the growth in assay [19] was 40%.
Turning to `N#C/C(=C/c1ccc(Cl)cc1)c1nnc(NC(=O)c2ccc(-n3c(=O)[nH]c4ccccc4c3=O)cc2)s1`, the growth in [1] is 28.6%; in [2] it was 2.1% (active); in assay [3], 59.5%; in assay [4] it was 26.6%; in assay [5], 10.1%; in assay [6], 39.3%. The growth in assay [20] was 46.4%; in assay [8], 48.1%; in assay [9], 68.1%; in assay [10] it was 85.1%; in assay [11] it was 99%; in assay [12], 68.2%. For the same molecule, the growth in [13] was -5.08% (active); in assay [14], 20.1%; in [15] it was 73.2%; in assay [16], 96.3%; in [17] it was 24.1%; in assay [18] it was 102%. Besides, the growth in assay [19] is 78.8%.
Consider `CCc1ccccc1NC(=O)N/C(N)=N/c1nc2ccccc2s1`, for which the growth in assay [1] is -2.24% (active); in assay [2], 22.5%; in assay [3], 28.3%; in assay [4] it was -14.9% (active); in assay [5], 39.5%; in assay [6], -15.2% (active). For the same molecule, the growth in assay [7] was 9.65% (active); in assay [8], -4.92% (active); in [9], -84.1% (active); in assay [10] it was -8.39% (active); in [11], 10.6%; in [12] it was 5.84% (active). For the same molecule, the growth in [13] was -21.3% (active); in assay [14] it was 11.8%; in assay [15] it was 29.6%; in assay [16], -9.81% (active); in [17], -50.4% (active); in assay [18], 49.7%. The growth in assay [19] is 9.76% (active).
